Drawing on the supplement of paper PMC6279402, this text covers relative viability for 37 compounds.

Structures can show the parent of a compound that is named as a salt. ± gives the standard deviation of the averaged measurements.

The subject of the first assay is A549. The assay can be described thus: relative viability (normalised to negative control = 1, bortezomib = 0) (fraction); higher = less cytotoxic. To be noted: inflammatory serum-free RHB-A with cytokines + LPS; 5 d + 24 h CellTiter-Blue; compound 300 nM; GSK126 pretreatment: 5 uM GSK126. (In general: Alamar Blue is a resazurin reagent that responds to reducing activity.)
Regarding `C[C@]12CC[C@H](O)CC1=CC[C@@H]1[C@@H]2CC[C@]2(C)C(c3cccnc3)=CC[C@@H]12` [Abiraterone], the relative viability was 0.937 ± 0.15.

In the case of `O=c1c(O)c(-c2ccc(O)c(O)c2)oc2cc(O)cc(O)c12` [QUERCETIN; Quercetin(Sophoretin); Quercetin dihydrate], the relative viability was 0.961 ± 0.11.

On to `CO[C@H]1C[C@@H]2CC[C@@H](C)[C@@](O)(O2)C(=O)C(=O)N2CCCC[C@H]2C(=O)O[C@H]([C@H](C)C[C@@H]2CC[C@@H](OCCO)[C@H](OC)C2)CC(=O)[C@H](C)/C=C(\C)[C@@H](O)[C@@H](OC)C(=O)[C@H](C)C[C@H](C)/C=C/C=C/C=C/1C` [Everolimus; Everolimus(RAD001)], for which the relative viability amounted to 0.562 ± 0.068.

`C#Cc1cccc(Nc2ncnc3cc(OCCOC)c(OCCOC)cc23)c1`: the relative viability is 0.448 ± 0.041.

In the case of `CCC[C@H](NC(=O)/C(C#N)=C/c1cccc(Br)n1)c1ccccc1`, the relative viability is 0.973 ± 0.14.

Regarding `COc1cc(Nc2ncc(F)c(Nc3ccc4c(n3)N(COP(=O)(O)O)C(=O)C(C)(C)O4)n2)cc(OC)c1OC`, the relative viability turned out to be 0.952 ± 0.013.

In the case of `CCCS(=O)(=O)Nc1ccc(F)c(C(=O)c2c[nH]c3ncc(Cl)cc23)c1F`, the relative viability came to 0.851 ± 0.19.

In the case of `CC/C(=C(\c1ccccc1)c1ccc(OCCN(C)C)cc1)c1ccccc1` [Tamoxifen citrate], the relative viability worked out at 0.909 ± 0.13.

With `COc1cc2/c(=N/c3ccc(Br)cc3F)nc[nH]c2cc1OCC1CCN(C)CC1` [Vandetanib], the relative viability was 0.742 ± 0.12.

Turning to `N#CCNC(=O)c1ccc(-c2ccnc(Nc3ccc(N4CCOCC4)cc3)n2)cc1`, the relative viability came to 1.22 ± 0.083.

Consider `O=c1cc(N2CCOCC2)oc2c(-c3ccccc3)cccc12`, for which the relative viability was determined as 0.748 ± 0.15.

Take `CN(C)C/C=C/C(=O)Nc1cc2c(Nc3ccc(F)c(Cl)c3)ncnc2cc1O[C@H]1CCOC1` [BIBW2992; BIBW2992(Tovok)]: the relative viability is 0.281 ± 0.036.

For `S=c1[nH]cnc2nc[nH]c12` [Mercaptopurine], the relative viability is 0.958 ± 0.067.

In the case of `CN(C)c1nc(N(C)C)nc(N(C)C)n1` [Altretamine], the relative viability stood at 0.931 ± 0.02.

`Cn1cc(-c2ccc3nnc(Sc4ccc5ncccc5c4)n3n2)cn1`: the relative viability worked out at 0.859 ± 0.033.

Take `Nc1nc(N)c2nc(-c3cccc(O)c3)c(-c3cccc(O)c3)nc2n1`: the relative viability was 0.664 ± 0.14.

`CCCNC(=O)Nc1ccc(Oc2ncnc3cc(OC)c(OC)cc23)cc1Cl`: the relative viability worked out at 0.775 ± 0.19.

For `CNC(=O)Nc1ccc(-c2nc(N3CC4CCC(C3)O4)c3cnn(C4CCC5(CC4)OCCO5)c3n2)cc1`, the relative viability is 0.226 ± 0.011.

Regarding `N#Cc1c(O)c2c(-c3ccc(-c4ccccc4O)cc3)csc2[nH]c1=O`, the relative viability is 0.938 ± 0.18.

`CC(=O)c1c(C)c2cnc(Nc3ccc(N4CCNCC4)cn3)nc2n(C2CCCC2)c1=O`: the relative viability stood at 0.903 ± 0.087.

Regarding `CC[C@@]1(O)C(=O)OCc2c1cc1n(c2=O)Cc2cc3c(CN(C)C)c(O)ccc3nc2-1` [Topotecan HCl; Topotecan hydrochloride], the relative viability came out at 0.317 ± 0.026.

Consider `COc1cc2c(Oc3ccc4[nH]c(C)cc4c3F)ncnc2cc1OCCCN1CCCC1` [Cediranib(AZD2171)], for which the relative viability is 0.981 ± 0.11.

For `Cn1cnc2c(F)c(Nc3ccc(Br)cc3Cl)c(C(=O)NOCCO)cc21` [AZD6244(Selumetinib)], the relative viability stood at 0.203 ± 0.028.

Regarding `CC(C)C[C@H](NC(=O)[C@H](CCc1ccccc1)NC(=O)CN1CCOCC1)C(=O)N[C@@H](Cc1ccccc1)C(=O)N[C@@H](CC(C)C)C(=O)[C@@]1(C)CO1` [Carfilzomib], the relative viability was -0.00389 ± 0.00043.

Take `Nc1nccc(Oc2ccc(NC(=O)c3c[nH]cc(-c4ccc(F)cc4)c3=O)cc2F)c1Cl`: the relative viability was 1.14 ± 0.15.

For the compound `CNC(=O)CN1CCC(Oc2cc3c(Nc4cccc(Cl)c4F)ncnc3cc2OC)CC1`, the relative viability amounted to 0.346 ± 0.075.

For the compound `NC(=O)c1ccc(-c2nc(-c3ccccn3)c(-c3ccc4c(c3)OCO4)[nH]2)cc1`, the relative viability amounted to 0.817 ± 0.073.

Regarding `CN(C)Cc1cccc(N=C(c2ccccc2)c2c(O)[nH]c3cc(C(N)=O)ccc23)c1`, the relative viability was 1.08 ± 0.2.

In the case of `Cc1cccc(-c2[nH]c(C(C)(C)C)nc2-c2ccc3nccnc3c2)n1`, the relative viability was determined as 0.799 ± 0.036.

Take `OC[C@H]1O[C@@H](n2cnc3c2N=CNC[C@H]3O)C[C@@H]1O` [Pentostatin]: the relative viability was 0.931 ± 0.076.

As to `CC(C)C[C@H](NC(=O)[C@H](Cc1ccccc1)NC(=O)c1cnccn1)B(O)O` [Bortezomib], the relative viability was found to be 0.00234 ± 0.0024.

For the compound `O=C1NC(=O)/C(=C/c2ccc3c(c2)OC(F)(F)O3)S1`, the relative viability is 1.01 ± 0.14.

For the compound `O=c1cc(-c2cccc3c2Sc2ccccc2S3)oc(N2CCOCC2)c1`, the relative viability was determined as 0.833 ± 0.044.

As to `C/C=C1\NC(=O)[C@H]2CSSCC/C=C/[C@H](CC(=O)N[C@H](C(C)C)C(=O)N2)OC(=O)[C@H](C(C)C)NC1=O` [Depsipeptide], the relative viability was -0.0034 ± 0.0005.

Turning to `O=C1C(c2c(O)[nH]c3ccccc23)=Nc2ccccc21` [Indirubin; INDIRUBIN], the relative viability was 0.762 ± 0.078.

Consider `CCS(=O)(=O)c1cccc(-c2cc(C(=O)NC3CCN(C)CC3)c(C)c3[nH]c4ncc(C)cc4c23)c1`, for which the relative viability was 0.553 ± 0.083.

On to `Cn1cc(-c2ccc3nnc(C(F)(F)c4ccc5ncccc5c4)n3n2)cn1`, for which the relative viability was found to be 1.001 ± 0.009.

The same assay, now with this note: inflammatory serum-free RHB-A with cytokines + LPS; 5 d + 24 h CellTiter-Blue; compound 300 nM; GSK126 pretreatment: none (vehicle).
`C[C@]12CC[C@H](O)CC1=CC[C@@H]1[C@@H]2CC[C@]2(C)C(c3cccnc3)=CC[C@@H]12` [Abiraterone]: the relative viability is 1.03 ± 0.098.

`O=c1c(O)c(-c2ccc(O)c(O)c2)oc2cc(O)cc(O)c12` [QUERCETIN; Quercetin(Sophoretin); Quercetin dihydrate]: the relative viability was found to be 0.945 ± 0.058.

As to `CO[C@H]1C[C@@H]2CC[C@@H](C)[C@@](O)(O2)C(=O)C(=O)N2CCCC[C@H]2C(=O)O[C@H]([C@H](C)C[C@@H]2CC[C@@H](OCCO)[C@H](OC)C2)CC(=O)[C@H](C)/C=C(\C)[C@@H](O)[C@@H](OC)C(=O)[C@H](C)C[C@H](C)/C=C/C=C/C=C/1C` [Everolimus; Everolimus(RAD001)], the relative viability came out at 0.582 ± 0.063.

With `C#Cc1cccc(Nc2ncnc3cc(OCCOC)c(OCCOC)cc23)c1`, the relative viability worked out at 0.494 ± 0.031.

Regarding `CCC[C@H](NC(=O)/C(C#N)=C/c1cccc(Br)n1)c1ccccc1`, the relative viability was found to be 1.04 ± 0.065.

As to `COc1cc(Nc2ncc(F)c(Nc3ccc4c(n3)N(COP(=O)(O)O)C(=O)C(C)(C)O4)n2)cc(OC)c1OC`, the relative viability is 0.983 ± 0.067.

On to `CCCS(=O)(=O)Nc1ccc(F)c(C(=O)c2c[nH]c3ncc(Cl)cc23)c1F`, for which the relative viability turned out to be 1.02 ± 0.074.

Regarding `CC/C(=C(\c1ccccc1)c1ccc(OCCN(C)C)cc1)c1ccccc1` [Tamoxifen citrate], the relative viability turned out to be 0.972 ± 0.024.

Take `COc1cc2/c(=N/c3ccc(Br)cc3F)nc[nH]c2cc1OCC1CCN(C)CC1` [Vandetanib]: the relative viability worked out at 0.705 ± 0.044.

`N#CCNC(=O)c1ccc(-c2ccnc(Nc3ccc(N4CCOCC4)cc3)n2)cc1`: the relative viability is 1.4 ± 0.038.

On to `O=c1cc(N2CCOCC2)oc2c(-c3ccccc3)cccc12`, for which the relative viability stood at 0.835 ± 0.068.

On to `CN(C)C/C=C/C(=O)Nc1cc2c(Nc3ccc(F)c(Cl)c3)ncnc2cc1O[C@H]1CCOC1` [BIBW2992; BIBW2992(Tovok)], for which the relative viability came to 0.328 ± 0.052.

In the case of `S=c1[nH]cnc2nc[nH]c12` [Mercaptopurine], the relative viability worked out at 0.984 ± 0.011.

As to `CN(C)c1nc(N(C)C)nc(N(C)C)n1` [Altretamine], the relative viability turned out to be 0.887 ± 0.095.

As to `Cn1cc(-c2ccc3nnc(Sc4ccc5ncccc5c4)n3n2)cn1`, the relative viability is 0.903 ± 0.02.

For the compound `Nc1nc(N)c2nc(-c3cccc(O)c3)c(-c3cccc(O)c3)nc2n1`, the relative viability is 0.776 ± 0.075.

Take `CCCNC(=O)Nc1ccc(Oc2ncnc3cc(OC)c(OC)cc23)cc1Cl`: the relative viability worked out at 0.895 ± 0.087.

In the case of `CNC(=O)Nc1ccc(-c2nc(N3CC4CCC(C3)O4)c3cnn(C4CCC5(CC4)OCCO5)c3n2)cc1`, the relative viability amounted to 0.237 ± 0.035.

As for `N#Cc1c(O)c2c(-c3ccc(-c4ccccc4O)cc3)csc2[nH]c1=O`, the relative viability amounted to 0.942 ± 0.11.

As for `CC(=O)c1c(C)c2cnc(Nc3ccc(N4CCNCC4)cn3)nc2n(C2CCCC2)c1=O`, the relative viability was determined as 0.931 ± 0.064.

For the compound `CC[C@@]1(O)C(=O)OCc2c1cc1n(c2=O)Cc2cc3c(CN(C)C)c(O)ccc3nc2-1` [Topotecan HCl; Topotecan hydrochloride], the relative viability was 0.221 ± 0.038.

For `COc1cc2c(Oc3ccc4[nH]c(C)cc4c3F)ncnc2cc1OCCCN1CCCC1` [Cediranib(AZD2171)], the relative viability was determined as 0.996 ± 0.051.

Regarding `Cn1cnc2c(F)c(Nc3ccc(Br)cc3Cl)c(C(=O)NOCCO)cc21` [AZD6244(Selumetinib)], the relative viability turned out to be 0.34 ± 0.022.

In the case of `CC(C)C[C@H](NC(=O)[C@H](CCc1ccccc1)NC(=O)CN1CCOCC1)C(=O)N[C@@H](Cc1ccccc1)C(=O)N[C@@H](CC(C)C)C(=O)[C@@]1(C)CO1` [Carfilzomib], the relative viability was -0.00499 ± 0.0011.

`Nc1nccc(Oc2ccc(NC(=O)c3c[nH]cc(-c4ccc(F)cc4)c3=O)cc2F)c1Cl`: the relative viability is 1.12 ± 0.18.

As to `CNC(=O)CN1CCC(Oc2cc3c(Nc4cccc(Cl)c4F)ncnc3cc2OC)CC1`, the relative viability was 0.375 ± 0.024.

For `NC(=O)c1ccc(-c2nc(-c3ccccn3)c(-c3ccc4c(c3)OCO4)[nH]2)cc1`, the relative viability amounted to 0.882 ± 0.1.

As for `CN(C)Cc1cccc(N=C(c2ccccc2)c2c(O)[nH]c3cc(C(N)=O)ccc23)c1`, the relative viability turned out to be 0.942 ± 0.13.

For `Cc1cccc(-c2[nH]c(C(C)(C)C)nc2-c2ccc3nccnc3c2)n1`, the relative viability came to 0.887 ± 0.067.

For `OC[C@H]1O[C@@H](n2cnc3c2N=CNC[C@H]3O)C[C@@H]1O` [Pentostatin], the relative viability was determined as 0.914 ± 0.056.

As to `CC(C)C[C@H](NC(=O)[C@H](Cc1ccccc1)NC(=O)c1cnccn1)B(O)O` [Bortezomib], the relative viability was 0.00262 ± 0.0014.

Take `O=C1NC(=O)/C(=C/c2ccc3c(c2)OC(F)(F)O3)S1`: the relative viability was 0.968 ± 0.092.

Take `O=c1cc(-c2cccc3c2Sc2ccccc2S3)oc(N2CCOCC2)c1`: the relative viability came out at 0.875 ± 0.069.

Regarding `C/C=C1\NC(=O)[C@H]2CSSCC/C=C/[C@H](CC(=O)N[C@H](C(C)C)C(=O)N2)OC(=O)[C@H](C(C)C)NC1=O` [Depsipeptide], the relative viability was -0.00514 ± 0.00076.

For `O=C1C(c2c(O)[nH]c3ccccc23)=Nc2ccccc21` [Indirubin; INDIRUBIN], the relative viability is 0.807 ± 0.045.

For the compound `CCS(=O)(=O)c1cccc(-c2cc(C(=O)NC3CCN(C)CC3)c(C)c3[nH]c4ncc(C)cc4c23)c1`, the relative viability amounted to 0.485 ± 0.031.

Turning to `Cn1cc(-c2ccc3nnc(C(F)(F)c4ccc5ncccc5c4)n3n2)cn1`, the relative viability is 0.947 ± 0.026.
